Results from PubChem BioAssay AID1851 (National Center for Advancing Translational Sciences (NCATS), 2009).
Among all 16,000 compounds or so, about 5,100 (32%) were called active. Roughly 25% stayed inconclusive and do not appear here. The list shows a part of the results. Unmarked numbers belong to inactive results. Calls come from the whole dose curve; as a rule, active = well fitted curve in the direction sought with a large enough effect; inconclusive = small, poorly fitted or top-dose-only effect, or effect the other way; inactive = no such curve, though single readings can be large or run the other way.

molecular target: Cytochrome P450 3A4 (Homo sapiens) (UniProt P08684); assay: Cytochrome panel assay with activity outcomes; conditions: recombinant CYP, pro-luciferin dealkylation, luminescence, p450-cyp3a4; series mostly up to 57.1 µM
Sequence (P08684 whole entry, looked up): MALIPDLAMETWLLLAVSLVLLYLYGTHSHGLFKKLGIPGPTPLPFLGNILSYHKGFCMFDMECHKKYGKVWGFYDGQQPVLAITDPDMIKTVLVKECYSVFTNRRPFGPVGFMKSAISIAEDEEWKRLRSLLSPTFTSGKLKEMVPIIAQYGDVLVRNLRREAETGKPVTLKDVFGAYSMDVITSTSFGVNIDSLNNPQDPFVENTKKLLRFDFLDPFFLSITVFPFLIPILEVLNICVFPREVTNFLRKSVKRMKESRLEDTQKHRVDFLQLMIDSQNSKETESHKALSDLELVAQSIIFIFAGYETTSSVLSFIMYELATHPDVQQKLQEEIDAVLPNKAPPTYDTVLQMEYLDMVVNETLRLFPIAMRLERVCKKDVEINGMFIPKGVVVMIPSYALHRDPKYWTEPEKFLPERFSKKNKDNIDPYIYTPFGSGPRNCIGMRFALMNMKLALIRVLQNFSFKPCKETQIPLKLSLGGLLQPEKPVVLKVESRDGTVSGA
% is set by controls: 0 for no effect and ±100 for the full control effect.

SMILES	AC50	activity, negative = inhibition
CN(C)c1ncc2ncc(=O)n(CCc3ccccc3)c2n1	inactive	–
CC(C)NC[C@@H](O)COc1ccc(CCOCC2CC2)cc1	inactive	–
CCC(=O)Nc1c2c(nc3c1CCC3)CCCC2	inactive	–
CN(C)C(=O)c1ccc(-c2ccc3ncnc(N4CCC(C(=O)O)CC4)c3c2)cc1	inactive	–
COc1ccccc1-c1cc(C(F)(F)F)nc(S(=O)(=O)CCCC(=O)NC(C)C)n1	12.6 µM (active)	–
CN(C)C(=O)c1ccc(-c2nc(NCc3cccs3)c3ccccc3n2)cc1	15.8 µM (active)	–
CN(C)c1nc(NCc2ccccc2)nc(N/N=C/c2ccc(Cl)cc2Cl)n1	2.24 µM (active)	–
CCCc1cc(=O)oc2cc(OCC(=O)N3CCc4ccccc43)ccc12	8.91 µM (active)	–
CC1(C)CCCN(C(=O)c2coc(=O)c(Br)c2)C1	inactive	–
Clc1cccc(CSc2nnc(-c3sccc3-n3cccc3)o2)c1	8.91 µM (active)	–
Cc1ccc(C(=O)C2=C(O)C(=O)N(CCCn3ccnc3)C2c2ccc(OC(C)C)cc2)o1 (stereo not drawn)	7.94 µM (active)	–
CCCCc1ccc2nc(NC(=O)OC)[nH]c2c1	–	7.68% [at 25.6 µM]
CC(=O)OCC1=C(C(=O)O)N2C(=O)[C@@H](NC(=O)Cc3cccs3)[C@@H]2SC1	inactive	–
CCOC(=O)c1c(C)c(C(=O)N2CCCCCC2)c(C)n1C	7.94 µM (active)	–
NC(N)=NN=Cc1c(Cl)cccc1Cl	inactive	–
Cc1cccc(C(=O)Nc2nnc(-c3ccc(C(C)(C)C)cc3)s2)c1	inactive	–
CCOC(=O)N1CCN(C(=O)c2cc(-c3ccc(F)cc3)[nH]c2C)CC1	11.2 µM (active)	–
Cc1ccc(Cn2nc(C)c(NC(=O)c3cc(-c4ccco4)on3)c2C)cc1	2.24 µM (active)	–
COc1ccc2[nH]cc(CCNc3ncnc4ccc(-c5ccc6c(c5)OCO6)cc34)c2c1	2 µM (active)	–
NCCNCC1CCNCC1	–	-29.4% [at 11.4 µM]
c1csc(CNCCCN2CCOCC2)c1	inactive	–
COc1cccc(C(C(=O)Nc2ccc(F)cc2)N(C(=O)Cn2nnc3ccccc32)C2CC2)c1 (stereo not drawn)	2.82 µM (active)	–
CCOC(=O)c1nnn(-c2nc(OC)nc(N3CCCCC3)n2)c1-c1ccccc1	15.8 µM (active)	–
O=c1nc(N2CCOCC2)ccn1-c1nc(-c2ccccc2)oc1-c1ccccc1	inactive	–
Cc1nc2nc[nH]n2c(=O)c1NC(=O)CC12CC3CC(CC(C3)C1)C2	inactive	–
CCOc1c(Cl)cc(C(=O)Nc2ccccc2-c2ccccc2)cc1Cl	14.1 µM (active)	–
Cc1ccc(C)c(S(=O)(=O)N2CCC(c3nc4c(nnn4Cc4ccc(F)cc4)c(=O)[nH]3)CC2)c1	6.31 µM (active)	–
COCCn1c(=O)c(C)nc2cnc(Nc3cccc(OC)c3)nc21	15.8 µM (active)	–
